Assay results reported in PubChem BioAssay (NCATS).
Entries with a potency or affinity are not part of this list. Active and inactive are the calls of the source. The rule behind the calls is not given here.

Conditions: Ebola virus entry assay, green fluorescence channel
Note: 0% is about no effect.

Compound	efficacy
CN1CCC(=C2c3ccccc3CCc3sccc32)CC1	69.4% (inactive)
C[C@@H]1CN(CCCn2c3ccccc3c3ccccc32)C[C@H](C)N1	-134% (inactive)
COc1ccc2c(c1)c(CC(=O)OCC(=O)O)c(C)n2C(=O)c1ccc(Cl)cc1	44.7% (inactive)
CC(C)(C)c1ccc(C(=O)CCCN2CCC(OC(c3ccccc3)c3ccccc3)CC2)cc1	47.5% (inactive)
CCN(CC)CCOCCOC(=O)C1(c2ccccc2)CCCC1	62.4% (inactive)
COc1cc(C(=O)OCCCN2CCCN(CCCOC(=O)c3cc(OC)c(OC)c(OC)c3)CC2)cc(OC)c1OC	89.6% (inactive)
CN1CCC(=C2c3ccccc3CC(=O)c3sccc32)CC1	93.4% (inactive)
CCCCNc1ccc(C(=O)OCCN(CC)CC)cc1	87.1% (inactive)
CN1CCC(OC(c2ccccc2)c2ccccc2)CC1	74.4% (inactive)
CC[C@]12CCCN3CCc4c(n(c5ccccc45)C(=O)C1)[C@@H]32	62% (inactive)
CN1C[C@H](C(=O)N[C@]2(C)O[C@@]3(O)[C@@H]4CCCN4C(=O)[C@H](Cc4ccccc4)N3C2=O)C[C@@H]2c3cccc4[nH]cc(c34)C[C@H]21	95.4% (inactive)
CN(CCCN1c2ccccc2CCc2ccccc21)CC(=O)c1ccc(Cl)cc1	78.9% (inactive)
CCCCCCCCNC(C)C(O)c1ccc(SC(C)C)cc1 (centres undefined)	48.4% (inactive)
CCCCCCCCCCOCC(O)CN (centres undefined)	-191% (inactive)
CCCCCCCCCCCCCCCC[n+]1ccccc1	-209% (inactive)
CC1=C(CC(=O)O)c2cc(F)ccc2/C1=C\c1ccc(S(C)=O)cc1 (centres undefined)	55.9% (inactive)
Cc1ccc2c(Br)cc(Br)c(O)c2n1	99.5% (inactive)
CCC(=O)O[C@]1(C(=O)CCl)[C@@H](C)C[C@H]2[C@@H]3CCC4=CC(=O)C=C[C@]4(C)[C@@]3(F)[C@@H](O)C[C@@]21C	88.5% (inactive)
NC(=NCCCCCCN=C(N)/N=C(\N)Nc1ccc(Cl)cc1)/N=C(\N)Nc1ccc(Cl)cc1	-197% (inactive)
O=C(OCC(O)CO)c1ccccc1Nc1ccnc2cc(Cl)ccc12 (centres undefined)	41.9% (inactive)
Cc1oc(-c2ccccc2)nc1CCC(=O)c1ccc(CC2SC(=O)NC2=O)cc1 (centres undefined)	43.2% (inactive)
OC(C#CCN1CCCC1)(c1ccccc1)c1ccccc1	80.1% (inactive)
CC(NCCC(c1ccccc1)c1ccccc1)c1ccccc1 (centres undefined)	-189% (inactive)
C=CCc1ccccc1OCC(O)CNC(C)C (centres undefined)	42.4% (inactive)
